Sampled rows, rich in hits. Any-hit rate of the full collection: about 4.8%.
hcDAF-12 act: activators of H. contortus DAF-12 nuclear receptor; AID 652067; activation, % at 6.8 µM; 1.4% of 370,000 active; HEK293 hcDAF-12 lit1-tk-luc reporter, luminescence; 0% DMSO, 100% Δ7-dafachronic acid;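 active = activation above the mean of all tested compounds plus 3 SD, cut at about 5.5% in these data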
SMARCA2 act: SMARCA2 function activation, primary screen; activation, % at 9.1 µM; 1% of 370,000 active; MG213 cells, MMTV-luciferase reporter, dexamethasone, overnight; in the data active = activation above about 7.8%
ssDAF12 agonist: activates DAF-12 receptor from parasite S. stercoralis; HEK293 ssDAF-12/GRIP1 lit1-tk-luc reporter, luminescence; % of 3 µM dafachronic acid response; 1% of 370,000 active; AID 652126; activation, % at 6.8 µM;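 active = activation above the mean over all tested compounds plus 3 SD, cut at about 0.9% in these data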
DAX1 inh-1: DAX1 (NR0B1) inhibition, primary screen | inhibition, % at 6.8 µM | HEK293T StAR-luciferase reporter, SF-1/DAX-1 repression relief | 1.1% of 370,000 active;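 active = inhibition above the mean over all tested compounds plus 3 SD, cut at about 3.6% in these data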;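 note: higher inhibition means more luminescence from relief of DAX-1 repression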
DAX1 inh-2: NR0B1 (DAX1) inhibition | HEK293 Gal4-DAX1 luciferase reporter, luminescence | 0.99% of 340,000 active | inhibition, % at 6.75 µM;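 active = inhibition above the mean over all tested compounds plus 3 SD, cut at about 4.2% in these data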;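 note: inhibition shows as a rise in luminescence from relieved DAX1 repression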
Target sequence (P51843 207-470 limits assumed): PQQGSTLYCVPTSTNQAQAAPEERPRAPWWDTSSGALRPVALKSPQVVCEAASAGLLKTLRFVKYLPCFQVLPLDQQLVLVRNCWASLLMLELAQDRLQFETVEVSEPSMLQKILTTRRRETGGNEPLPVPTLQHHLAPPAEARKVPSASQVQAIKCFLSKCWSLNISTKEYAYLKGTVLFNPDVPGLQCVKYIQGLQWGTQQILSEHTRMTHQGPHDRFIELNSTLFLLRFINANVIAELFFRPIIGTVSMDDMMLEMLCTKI
hgDAF-12 ag: hgDAF-12 agonism, primary luciferase screen | HEK293 GAL4-hgDAF12 UAS-luciferase reporter, agonist luminescence; normalized to butyrate control | activation, % at 6.8 µM | 1.8% of 370,000 active | AID 687014;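 active = activation above a cutoff set at the mean of all screened compounds plus 3 SD, cut at about 10% in these data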
DAX1 conf: NR0B1 (human) inhibition, confirmation; shares compounds with DAX1 inh-1; HEK293T StAR-promoter luciferase reporter, SF-1/DAX-1 repression; inhibition, % at 6.8 µM; 87% of 2,400 active; AID 652134;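 active = inhibition above the average of every tested compound plus 3 SD, cut at about 3.8% in these data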;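 note: active compounds raise luminescence by relieving repression of the StAR reporter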
SF1 mutant ctr: counter-screen for DAX1 inhibitors: nonselective inhibitors with SF-1 AF2 mutant; shares compounds with DAX1 inh-1; HEK293 StAR-luciferase, luminescence; inhibition, % at 6.8 µM; 78% of 2,400 active;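 active = inhibition above the mean of all tested compounds plus 3 SD, cut at about 3% in these data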
SMARCA2 act conf: confirmation of SMARCA2 (BRM) function activators. shares compounds with SMARCA2 act. MG213 cells, MMTV-luciferase with dexamethasone, luminescence, overnight; MG213 cells expressing E1A, Rb sequestered; DMSO wells 0%, reference activator 100%. activation, % at 9.1 µM. 30% of 3,500 active. AID 652260;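 active = activation above its plate's cutoff, the mean activation of tested wells plus 3 SD, cut at about 7.9% in these data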
GAL4-VP16 Luc: GAL4-VP16 reporter activation counter-screen. shares compounds with SMARCA2 act. HEK293 GAL4-VP16 pG5luc reporter, luciferase luminescence; scaled: DMSO wells 0%, SAHA wells 100%. activation, % at 9.1 µM. 41% of 3,500 active. AID 686939;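 active = activation above the solvent-only control well mean plus 3 SD, averaged across control plates, cut at about 5.2% in these data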
LXR ag: counter-screen for hcDAF-12 agonists: agonists of human LXR-beta; shares compounds with hcDAF-12 act; HEK293 Gal4-LXR tk-luc reporter, luminescence, 24 h; normalized: DMSO 0%, positive control 100%; activation, % at 6.8 µM; 3,400 tested, under 10 active; AID 743027;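 active = mean percent activation of the reporter above a cutoff set as the average over tested compounds plus their standard deviation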
Target sequence (P55055 whole entry, looked up, the tested form may be a part): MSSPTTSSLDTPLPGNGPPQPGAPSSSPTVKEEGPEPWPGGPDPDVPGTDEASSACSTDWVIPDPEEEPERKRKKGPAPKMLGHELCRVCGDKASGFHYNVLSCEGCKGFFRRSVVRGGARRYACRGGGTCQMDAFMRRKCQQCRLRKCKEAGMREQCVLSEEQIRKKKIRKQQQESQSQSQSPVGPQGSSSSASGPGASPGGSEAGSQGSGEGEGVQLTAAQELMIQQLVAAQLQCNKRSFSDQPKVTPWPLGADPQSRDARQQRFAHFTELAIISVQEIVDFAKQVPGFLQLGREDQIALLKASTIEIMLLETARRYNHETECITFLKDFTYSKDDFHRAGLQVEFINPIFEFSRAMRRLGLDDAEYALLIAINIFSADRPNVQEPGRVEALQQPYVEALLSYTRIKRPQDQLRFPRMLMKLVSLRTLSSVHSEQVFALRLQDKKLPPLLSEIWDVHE
hcDAF12 conf: hcDAF-12 agonism, confirmation assay; shares compounds with hcDAF-12 act; HEK293 hcDAF-12 lit1-tk-luc reporter, luminescence; % of Δ7-dafachronic acid response; activation, % at 6.8 µM; 61% of 3,400 active; AID 743032;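 active = mean activation across triplicate tests above the threshold derived from the earlier primary screen, cut at about 5.5% in these data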
hgDAF12 ag: confirmation of H. glycines DAF-12 agonists; shares compounds with hgDAF-12 ag; HEK293 GAL4-hgDAF12 luciferase reporter, agonist mode; percent of butyrate response; activation, % at 6.8 µM; 80% of 3,300 active; AID 743050;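 active = mean activation over triplicate wells above the hit cutoff derived from the earlier primary screen, cut at about 11% in these data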
LXRb DAF12 ctr: counter-screen for DAF-12 agonists: agonists of human LXR-beta. shares compounds with hgDAF-12 ag. HEK293 Gal4-LXR luciferase reporter, 24 h. activation, % at 6.8 µM. 3,300 tested, under 10 active. AID 743051;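 active = mean activation of the triplicate above a set limit carried over from the primary screen, none filed active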
Large screens that a line does not name were inactive (follow-up assays come after a bar, where shown).

CC(OC(=O)c1ccc2c(c1)OCCO2)C(=O)c1ccccc1 (centres undefined)	hcDAF-12 act 7.3, DAX1 inh-1 12, DAX1 inh-2 4.9, hgDAF-12 ag 14 | DAX1 conf 11 | SF1 mutant ctr 6.8 | LXR ag inactive | hcDAF12 conf 7.8 | hgDAF12 ag 16 | LXRb DAF12 ctr inactive
Cc1ccc(C(=O)Nc2nc3ccccc3s2)s1	hcDAF-12 act 12, DAX1 inh-1 4.8, hgDAF-12 ag 21 | DAX1 conf 16 | SF1 mutant ctr 6.2 | LXR ag inactive | hcDAF12 conf 11 | hgDAF12 ag 22 | LXRb DAF12 ctr inactive
C[C@H]1CN([C@@H](C)CO)C(=O)CCCn2cc(nn2)CO[C@@H]1CN(C)C(=O)c1ccncc1	none
Cc1cc(-c2cn3ccccc3n2)c(C)n1-c1ccccc1	hcDAF-12 act 5.7, SMARCA2 act 10.2, DAX1 inh-1 4.6, hgDAF-12 ag 13.6 | DAX1 conf 16.6 | SF1 mutant ctr 5.4 | SMARCA2 act conf inactive | GAL4-VP16 Luc 8.2 | hgDAF12 ag inactive | LXRb DAF12 ctr inactive
c1ccc(-c2cn3ccccc3n2)cc1	hcDAF-12 act 8.9, SMARCA2 act 7.9, DAX1 inh-1 5.0, hgDAF-12 ag 14.5 | DAX1 conf 12.2 | SF1 mutant ctr 8.7 | LXR ag inactive | hcDAF12 conf 7.4 | hgDAF12 ag 15.3 | LXRb DAF12 ctr inactive
CC/C(=N\NC(=O)c1ccoc1C)c1ccc(C)o1	hcDAF-12 act 9.2, ssDAF12 agonist 2.1, DAX1 inh-1 7.1, hgDAF-12 ag 22.8 | DAX1 conf inactive | SF1 mutant ctr inactive | LXR ag inactive | hcDAF12 conf inactive | hgDAF12 ag inactive | LXRb DAF12 ctr inactive
N#C/C(=C/c1ccco1)c1nc2ccccc2s1	hcDAF-12 act 19.7, SMARCA2 act 17.9, ssDAF12 agonist 4.0, DAX1 inh-1 4.8, hgDAF-12 ag 16.0 | DAX1 conf 12.0 | SF1 mutant ctr 7.7 | SMARCA2 act conf 9.3 | GAL4-VP16 Luc 13.7 | LXR ag inactive | hcDAF12 conf 14.3 | hgDAF12 ag 21.8 | LXRb DAF12 ctr inactive
CCCCNC(=O)Nc1nc2ccccc2s1	DAX1 inh-1 5.5, DAX1 inh-2 8.8, hgDAF-12 ag 15 | DAX1 conf 11 | SF1 mutant ctr 4.8 | hgDAF12 ag 15 | LXRb DAF12 ctr inactive
COc1ccc(-n2c(C)cc(-c3cn4cccc(C)c4n3)c2C)cc1	none
O=C(O)c1cc(N/N=C/c2ccc3c(c2)OCCO3)ccc1Cl	DAX1 inh-1 4.6, hgDAF-12 ag 16.6 | DAX1 conf 12.6 | SF1 mutant ctr 6.0 | hgDAF12 ag 23.2 | LXRb DAF12 ctr inactive
Nc1c(C(=O)Nc2ccc(Cl)cc2)oc2ccccc12	hcDAF-12 act 21.7, ssDAF12 agonist 2.2, DAX1 inh-1 6.4, DAX1 inh-2 4.3, hgDAF-12 ag 20.3 | DAX1 conf 15.2 | SF1 mutant ctr 10.8 | LXR ag inactive | hcDAF12 conf 15.7 | hgDAF12 ag 24.2 | LXRb DAF12 ctr inactive
C/C(=N/NC(=O)c1ccoc1C)c1cccc(NC(=O)C(F)(F)F)c1	DAX1 inh-1 6.0, hgDAF-12 ag 15.0 | DAX1 conf 6.3 | SF1 mutant ctr inactive | hgDAF12 ag inactive | LXRb DAF12 ctr inactive
C/C(=N/NC(=O)c1ccoc1C)c1cccc(NC(=O)C2CC2)c1	hcDAF-12 act 7.3, ssDAF12 agonist 1.0, DAX1 inh-1 6.1, hgDAF-12 ag 15.6 | DAX1 conf inactive | SF1 mutant ctr inactive | LXR ag inactive | hcDAF12 conf inactive | hgDAF12 ag inactive | LXRb DAF12 ctr inactive
COc1c(F)c(F)c(C(=O)Nc2ccccc2N2CCN(C(C)=O)CC2)c(F)c1F	none
O=C(N/N=C/c1ccc(Cl)cc1Cl)c1ccncc1	none
COc1ccc(C(=O)NCCNc2ccccc2[N+](=O)[O-])cc1	DAX1 inh-1 8.0, hgDAF-12 ag 19 | DAX1 conf 14 | SF1 mutant ctr 6.7 | hgDAF12 ag 15 | LXRb DAF12 ctr inactive
CC1CCC/C(=N\NS(=O)(=O)c2ccccc2)C1 (centres undefined)	none
COc1cc(/C=C/C(=O)c2ccc3c(c2)OCO3)cc(OC)c1OC	none (no result: hcDAF-12 act, SMARCA2 act, ssDAF12 agonist, DAX1 inh-1, hgDAF-12 ag)
CCOC(=O)N1CCN(C(=O)CCC(=O)N2CCOc3ccc(C)cc32)CC1	none
C=CCOc1ccc(/C=N/Nc2ccccn2)cc1OC	SMARCA2 act 9.0, DAX1 inh-1 5.3, hgDAF-12 ag 13.9 | DAX1 conf 4.7 | SF1 mutant ctr inactive | SMARCA2 act conf 9.2 | GAL4-VP16 Luc 10.8 | hgDAF12 ag 11.2 | LXRb DAF12 ctr inactive
COc1cc(OC)c2c(=O)cc(-c3ccccc3)oc2c1	DAX1 inh-1 4.7, hgDAF-12 ag 15.7 | DAX1 conf 4.7 | SF1 mutant ctr inactive | hgDAF12 ag inactive | LXRb DAF12 ctr inactive
CCOC(=O)c1c(NC(=S)NNS(=O)(=O)c2ccc(Br)cc2)sc2c1CCCCC2	none
Cc1cccc2cc(C3CC(c4cccs4)=NN3S(C)(=O)=O)c(Cl)nc12 (centres undefined)	none
COC(=O)C/C=N/N=C1/NC(=O)/C(=C/C(=O)O)S1	none

Screening data as filed in PubChem BioAssay.
